# Laboratory results published in PubChem BioAssay (NCI).
# Values joined by “and” are separate entries in the source; they are usually repeats but may differ in a detail not shown here. Equal values may be shown once. About 83,000 compounds went through this panel and 20% of them were active in at least one assay; those are over-represented in the sample as a whole.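 Plates (96-well) were seeded with cells, treated with compound at one concentration, and incubated for 48 hours before percent growth was determined.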 Active and inactive are the calls of the source. The calls were made as follows: active = growth percent below 10; inactive = the rest.
# Experiments:
# Test in all cases: NCI-60 one-dose screen, 48 h (100 = growth as untreated, 0 = no growth, -100 = all killed)
# Conditions in all cases: 10 µM unless noted
# [1] = system: NCI-H23 lung
# [2] = system: NCI-H226 lung
# [3] = system: NCI-H322M lung
# [4] = system: HOP-62 NSCLC
# [5] = system: NCI-H460 lung
# [6] = system: HOP-92 NSCLC
# [7] = system: NCI-H522 lung
# [8] = system: 786-0 renal
# [9] = system: COLO 205 colon
# [10] = system: DU-145 prostate
# [11] = system: K-562 leukemia
# [12] = system: MALME-3M melanoma
# [13] = system: MDA-MB-231 breast
# [14] = system: RXF 393 renal
# [15] = system: SF-268 CNS
# [16] = system: SF-295 CNS
# [17] = system: SF-539 CNS
# [18] = system: UACC-257 melanoma
# [19] = system: M14 melanoma
# [20] = system: A549/ATCC NSCLC
Compound,growth [1],growth [2],growth [3],growth [4],growth [5],growth [6],growth [7],growth [8],growth [9],growth [10],growth [11],growth [12],growth [13],growth [14],growth [15],growth [16],growth [17],growth [18],growth [19],growth [20]
CC(C)CNC(=O)c1ccccc1C(=O)NC1(C(=O)NCC(C)C)CCCC1,100% (inactive) and 108% (inactive),99% (inactive) and 103% (inactive),112% (inactive) and 106% (inactive),102% (inactive) and 95.6% (inactive),108% (inactive) and 113% (inactive),117% (inactive),95.9% (inactive),107% (inactive) and 99% (inactive),102% (inactive) and 121% (inactive),111% (inactive) and 109% (inactive),102% (inactive),125% (inactive),109% (inactive) and 105% (inactive),113% (inactive) and 130% (inactive),104% (inactive),111% (inactive) and 105% (inactive),100% (inactive),102% (inactive) and 106% (inactive),108% (inactive) and 102% (inactive),–
N#CC(C#N)=C/C=C/c1cccc([N+](=O)[O-])c1,19.4% (inactive) and -19.3% (active),21.8% (inactive) and -24.7% (active),59.9% (inactive) and 26.4% (inactive),-4.35% (active) and -23.7% (active),–,23.3% (inactive),-55.5% (active) and -70.5% (active),26.2% (inactive) and -22.1% (active),1.24% (active) and -26.8% (active),-26.8% (active) and -24.1% (active),7.22% (active) and 3.61% (active),7.87% (active),9.84% (active) and 8.38% (active),-68.9% (active) and -73.5% (active),6.01% (active) and -8.99% (active),37.1% (inactive) and -41.1% (active),8.63% (active) and 4.54% (active),-32% (active) and -64.4% (active),-37.1% (active) and -74.9% (active),34.1% (inactive) and 10.2% (inactive)
CCN(CC)CCCC(C)Nc1cnc(C(=O)Nc2cc(F)cc3cccnc23)cn1 (centres undefined),81.4% (inactive) and -25.1% (active),85.1% (inactive) and 49.5% (inactive),63.8% (inactive) and 0.121% (active),64.1% (inactive) and -14.1% (active),69.5% (inactive) and -75.9% (active),37.5% (inactive) and -76.6% (active),52.7% (inactive) and -59.4% (active),68.4% (inactive) and -55.1% (active),3.11% (active) and -50.9% (active),63.3% (inactive) and -82.2% (active),3.95% (active) and 4.95% (active),-8.34% (active) and -76.1% (active),59.4% (inactive) and -55% (active),33.8% (inactive) and -84.4% (active),51.9% (inactive) and -92.1% (active),71.2% (inactive) and 3.03% (active),83.1% (inactive) and 8.22% (active),76.8% (inactive) and -12.4% (active),21.9% (inactive) and -5.6% (active),–
CO/N=C/C=C\C(=O)N/C=C/C[C@H]1/C=C/[C@H](O)/C=C\C=C\c2cccc(O)c2C(=O)O1,61.4% (inactive) and 54.8% (inactive),-81.9% (active) and -73.8% (active),42.8% (inactive) and 51.7% (inactive),19.5% (inactive) and 17.4% (inactive),16.9% (inactive) and 8.82% (active),23.9% (inactive) and -9.99% (active),28.1% (inactive) and 15% (inactive),24.2% (inactive) and 18.7% (inactive),–,55.6% (inactive) and 40% (inactive),4.46% (active) and 2.94% (active),59.8% (inactive) and 22.5% (inactive),27.3% (inactive) and 41.9% (inactive),51% (inactive) and 55.5% (inactive),45.5% (inactive) and 31.9% (inactive),-36.9% (active) and -43.7% (active),21% (inactive) and 4.04% (active),-16.7% (active) and 21.8% (inactive),-13.4% (active) and -41% (active),–
CN1CCN(Cc2occc(=O)c2O)CCN(C)CCN(Cc2occc(=O)c2O)CC1,94.6% (inactive) and 49.4% (inactive),94.7% (inactive) and 70.5% (inactive),105% (inactive) and 74.9% (inactive),97.1% (inactive) and 58.9% (inactive),105% (inactive) and 6.42% (active),83.8% (inactive) and 68.4% (inactive),104% (inactive) and 45.8% (inactive),93.3% (inactive) and 50% (inactive),102% (inactive) and 29.7% (inactive),124% (inactive) and 61.6% (inactive),101% (inactive) and 16.6% (inactive),106% (inactive) and 72% (inactive),106% (inactive) and 62.3% (inactive),96.6% (inactive) and 72.9% (inactive),113% (inactive) and 63.7% (inactive),102% (inactive) and 76.2% (inactive),93.7% (inactive) and 48% (inactive),61.6% (inactive),105% (inactive) and 52.9% (inactive),–
CCCCCCCCCCCCOc1ccccc1C=O,100% (inactive),95.4% (inactive),114% (inactive),85.3% (inactive),102% (inactive),–,91.3% (inactive),109% (inactive),109% (inactive),111% (inactive),83.7% (inactive),–,102% (inactive),110% (inactive),97.5% (inactive),99% (inactive),102% (inactive),96.8% (inactive),101% (inactive),93.3% (inactive)
Nc1ccccc1Nc1ccccc1,100% (inactive) and 96.2% (inactive),98.8% (inactive) and 86.8% (inactive),86.5% (inactive) and 93% (inactive),103% (inactive) and 91.6% (inactive),–,136% (inactive),54% (inactive) and -2.1% (active),90.8% (inactive) and 82.8% (inactive),125% (inactive) and 104% (inactive),100% (inactive) and 93.4% (inactive),67.8% (inactive) and 85.5% (inactive),117% (inactive) and 136% (inactive),82.1% (inactive) and 71.7% (inactive),122% (inactive) and 129% (inactive),90.4% (inactive) and 77.8% (inactive),98.4% (inactive),94.8% (inactive) and 78.5% (inactive),86.1% (inactive) and 115% (inactive),106% (inactive) and 102% (inactive),79.2% (inactive)
CCOc1ccc2nc3cc(N)ccc3c(N)c2c1,46.3% (inactive) and 40.5% (inactive),20.2% (inactive) and 44.6% (inactive),36.7% (inactive) and 28.8% (inactive),23% (inactive) and 26.8% (inactive),29.3% (inactive) and 61.9% (inactive),58.3% (inactive),0.893% (active) and 10.4% (inactive),24.2% (inactive) and 13.8% (inactive),71.1% (inactive) and 75.9% (inactive),64.2% (inactive) and 67.6% (inactive),113% (inactive) and 57.9% (inactive),-18.6% (active) and -14.8% (active),86.5% (inactive),55.5% (inactive) and 43.2% (inactive),-39.5% (active) and -36.7% (active),30.4% (inactive) and 16.5% (inactive),34.9% (inactive) and 31.7% (inactive),62.3% (inactive) and 67.3% (inactive),90.3% (inactive) and 75.8% (inactive),–
Nc1ncnc2c1ncn2C1CC(O)C(CO)O1 (centres undefined),106% (inactive) and 112% (inactive),101% (inactive) and 105% (inactive),155% (inactive) and 112% (inactive),109% (inactive) and 105% (inactive),102% (inactive) and 124% (inactive),–,142% (inactive) and 100% (inactive),101% (inactive) and 105% (inactive),116% (inactive) and 107% (inactive),125% (inactive) and 118% (inactive),116% (inactive) and 96.6% (inactive),220% (inactive) and 110% (inactive),112% (inactive) and 119% (inactive),109% (inactive),116% (inactive) and 107% (inactive),82.6% (inactive) and 95% (inactive),89.6% (inactive) and 121% (inactive),102% (inactive),113% (inactive) and 103% (inactive),101% (inactive)
